The record followed here is PubChem BioAssay (NCATS).

In assay [1] the target is Cytochrome P450 1A2 (Homo sapiens) (UniProt P05177). As to the kind of experiment: p450-cyp1a2 (AID 410; calls by dose curve; also: potency is read from the fitted curve at half-maximal effect). In short, it runs like this:
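Inhibition was calculated relative to 57 uM furafylline (full inhibition). The reaction used human CYP1A2 at 20nM with Luciferin-ME at its Km, 100uM, driven by an NADPH-regenerating system for 60 min at room temperature.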

For assay [2], the target named is Glucocorticoid receptor (Homo sapiens) (UniProt P04150). As to the kind of experiment: GR-EFC Redistribution (AID 451; calls by dose curve; also: potency is read from the fitted curve at half-maximal effect). Conditions: CHO-K1 GR-EFC translocation, beta-gal luminescence, 2 h. In short, it runs like this:
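Translocation of GR-ED fusion to nuclear EA restores b-gal, read by luminescence after 1 h room-temperature detection. Engineered CHO-K1 biosensor cells, 1,000/well, exposed 2 h at 37 C to titrations up to 46 uM final.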

The target in assay [3] is Mitogen-activated protein kinase 10 (Mus musculus) (UniProt Q61831). As to the kind of experiment: JNK3 AlphaScreen Assay (AID 530; active = well fitted curve in either direction with a large enough effect, not every such curve was filed as active;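 also: kinase came from lysate of stimulated human HepG2 cells; signal reports phosphorylation of biotinylated GST-cJun 1-79 at Ser73 with 10 µM ATP; series mostly up to about 57 µM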). In short, it runs like this:
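Room-temperature AlphaScreen kinase assay; pre-activated HepG2 lysate as JNK3 source, biotin-GST-cJun(1-79) substrate, 10 uM ATP, compound 15 min preincubation.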
On the technique in general: Alpha assays give light when donor and acceptor beads are brought close together.

Assay [4] has as its target 3',5'-cyclic-AMP phosphodiesterase 4B (Homo sapiens) (UniProt Q07343). As to the kind of experiment: qHTS Assay for Inhibitors of PDE-IV (AID 607; active = well fitted activation curve with a large enough effect in the main read-out, with a control signal flat, not every such curve was filed as active). In short, it runs like this:
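The readout is membrane depolarisation from a cAMP-sensing CNG channel, detected with a potential dye at ex 535/em 590. Cells were HEK293-derived (endogenous PDE-IV) at 1000 cells/well, titrated up to 22.9 uM final.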
(In qHTS, concentration-response curves come from the screen itself.)

Assay [5] addresses Guanine nucleotide-binding protein G(i) subunit alpha-1 (Homo sapiens) (UniProt P63096). As to the kind of experiment: qHTS Assay for Inhibitors of RGS12 GoLoco Motif Activity (Green Fluorophore) (AID 879).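 Also: negative values mean loss of peptide binding seen as reduced polarization.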 In short, it runs like this: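 Fluorescence polarization assay: 50 nM Gαi1 with 10 nM FITC-labeled RGS12 GoLoco peptide in 10 mM Tris pH 7.5, 150 mM NaCl, 0.1 mM GDP, 0.05% NP40, 10 min at room temperature with compound.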

For assay [6], the target named is Cytochrome P450 3A4 (Homo sapiens) (UniProt P08684). As to the kind of experiment: qHTS Assay for Activators of Cytochrome P450 3A4 (AID 885). Also: nearly all actives have a fitted effect of over 65% in size. In short, it runs like this:
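Steps: enzyme/substrate mix dispensed; compound added, 10 min RT; NADPH regeneration solution added, 60 min RT; luciferin detection buffer stops reaction; 20 min later luminescence measured.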

Assay [7] in a line: qHTS Assay for Identification of Small Molecule Antagonists for NFkB Signaling Pathway (AID 895; active = well fitted inhibition curve with a large enough effect in the signal ratio, with a control signal flat, not every such curve was filed as active; the % refers to the signal ratio). In short, it runs like this: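 Beta-lactamase reporter read-out (460 and 530 nm emission ratio, 405 nm excitation, 2 hrs substrate loading RT) after 5 hr stimulation with 10 pM TNF alpha in compound-treated NFkB-bla ME-180 cells in low-serum medium.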
Assay [8] in a line: qHTS Assay for Identification of Small Molecule Agonists for Thrombopoietin (TPO) Signaling Pathway (AID 917). Also: potency is read from the fitted curve at half-maximal effect. In short, it runs like this:
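Reporter: GpIIb promoter–luciferase in murine Ba/F3 expressing human TPO receptor. Pre-starved of IL-3 overnight; compounds with 26 pM TPO, 24 hrs, 37 C/5% CO2; luminescence read.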

Assay [9] concerns the target Muscarinic acetylcholine receptor M1 (Rattus norvegicus) (UniProt P08482). As to the kind of experiment: qHTS Assay for Antagonists of Acetylcholine Muscarinic M1 Receptor: Kinetic Measurement of Intracellular Calcium Response (AID 943).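 Also: Fluo-4 calcium signal as peak divided by basal fluorescence over 4 min; series mostly up to about 35 µM; nearly all actives have a fitted effect of over 75% in size.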 In short, it runs like this: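 Intracellular calcium flux, recorded with Fluo-4 in a kinetic plate reader, served as signal; the response to carbachol at EC80 (100 nM final) was taken as maximal over minimal fluorescence after a 10 min compound pre-incubation in rat M1-CHO cells.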

For assay [10] the target is unchanged. As to the kind of experiment: qHTS Assay for Antagonists of Acetylcholine Muscarinic M1 Receptor: Measurement of IP-One Response (AID 944). Also: nearly all actives have a fitted effect of over 75% in size. In short, it runs like this:
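Steps: plate transfected CHO-M1 cells overnight; add test compound, 10 min; add carbachol (200 nM, EC80) in stimulation buffer with LiCl; incubate 30 min; add labelled IP1 tracer and anti-IP1 antibody in lysis buffer; read HTRF after 10 min.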

Assay [11] concerns the target Pyruvate kinase PKM (Homo sapiens) (UniProt P14618). As to the kind of experiment: qHTS Assay for Activators of Human Muscle Pyruvate Kinase (AID 954; active = well fitted curve in the direction sought with a large enough effect, not every such curve was filed as active). In short, it runs like this:
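Reaction: 0.1 nM purified PKM2 with 0.5 mM phosphoenolpyruvate and 0.1 mM ADP, room temperature, 1 h. Readout: luciferase-based ATP luminescence after stop reagent. Activators judged against a 0.3 nM enzyme column.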

Assay [12] shares this target. As to the kind of experiment: qHTS Assay for Inhibitors of Human Muscle Pyruvate Kinase (AID 958). To be noted: purified human PKM enzyme activity. In short, it runs like this: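 ATP production by PKM2 detected via luciferase luminescence after 1 h room-temperature reaction (0.1 nM enzyme, PEP at Km 0.5 mM, ADP 0.1 mM, pH 7.2 imidazole buffer). Inhibition scaled to no-enzyme control; activation referenced to 0.3 nM enzyme wells.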

For assay [13], the target named is Pyruvate kinase (Leishmania mexicana) (UniProt Q27686). As to the kind of experiment: qHTS Validation Assay for Activators of Leishmania Mexicana Pyruvate Kinase (AID 959). In short, it runs like this:
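The enzyme is a highly purified E451W mutant of LmPYK used at 0.2 nM. It converts 0.5 mM PEP and 0.1 mM ADP over 1 h at room temperature; product ATP is quantified by luciferase luminescence relative to DMSO controls.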

The target in assay [14] is Alpha-galactosidase A (Homo sapiens) (UniProt P06280). As to the kind of experiment: Counterscreen for Glucocerebrosidase Inhibitors: qHTS Assay for Human alpha-Galactosidase at pH 4.5 (AID 992). In short, it runs like this:
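Concentration-response curves (0.7 nM to 77 uM final) were modeled with the Hill equation to give AC50. Reactions: 2 nM enzyme, 80 uM fluorogenic alpha-galactoside, pH 4.5 citric acid buffer, 20 min, room temperature.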
In general terms: The purpose of a counterscreen is to sort out artefacts and off-target activity.

Assay [15] deals with alpha-glucosidase (Oryza sativa, rice) (UniProt Q653V4). As to the kind of experiment: Counterscreen for Glucocerebrosidase Inhibitors: qHTS Assay for Rice alpha-Glucosidase at pH 5.0 (AID 997). In short, it runs like this: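 Rice alpha-glucosidase (4 nM final) with 400 uM 4-methylumbelliferyl-alpha-D-glucopyranoside in citrate buffer pH 5.0, 20 min at room temperature, stopped at pH 10; fluorescence 365/440 nm, compounds 0.7 nM–77 uM, AC50 from Hill fits.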

Assay [16] concerns the target Ubiquitin carboxyl-terminal hydrolase 1 (Homo sapiens) (UniProt O94782). As to the kind of experiment: Inhibitors of USP1/UAF1: Pilot qHTS (AID 504865).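 Also: rhodamine fluorescence freed from ubiquitin-rhodamine substrate followed over time; top concentration of the series differs between compounds; nearly all actives have a fitted effect of over 35% in size.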 In short, it runs like this:
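Deubiquitinase activity followed as kinetic rhodamine fluorescence release from 150 nM Ub-Rho. 1 nM USP1/UAF1 with compound, after 15 min room-temperature preincubation, in HEPES pH 7.8 buffer containing TCEP, EDTA, BSA and Tween-20.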

Assay [17] addresses DNA dC->dU-editing enzyme APOBEC-3G (Homo sapiens) (UniProt Q9HC16). As to the kind of experiment: qHTS for inhibitors of Vif-A3G interactions: Validation (AID 588379). Also: potency is read from the fitted curve at half-maximal effect. In short, it runs like this: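 HeLa cells stably expressing Vif and A3G-eYFP, 700 cells/well, incubated overnight at 37 deg C, then exposed to compound overnight at 37 deg C. Inhibition of Vif-mediated degradation read as increased yellow fluorescence (Ex 488/Em 500-530) by laser-scanning cytometry.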

Assay [18] relates to Zika virus NS2B-NS3 protease. As to the kind of experiment: Primary screen GU AMC qHTS for Zika virus inhibitors (AID 1347154). Also: nearly all actives have a fitted effect of over 70% in size. In short, it runs like this:
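Fluorogenic AMC-substrate cleavage by noncovalent NS2B-NS3 protease complex (25 nM, pH 8.0 Tris buffer with Tween 20) followed for 15 minutes at room temperature (~20% conversion). Percent inhibition from ex340/em450 signal change, fitted by 4-parameter Hill equation.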

Assay [19] in a line: Primary qHTS for small molecule stabilizers of the endoplasmic reticulum resident proteome: Secreted ER Calcium Modulated Protein (SERCaMP) assay (AID 1508630). In short, it runs like this: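 GLuc-SERCaMP-expressing SH-SY5Y cells, pretreated 16 h with compound, are challenged with thapsigargin to empty ER calcium stores; after 4 h, coelenterazine is added directly to the medium and luminescence is imaged.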

Assay [20] deals with Glucocorticoid receptor (Homo sapiens) (UniProt P04150). As to the kind of experiment: GR-GFP Redistribution (AID 450;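 active = compounds whose dose series gives a full or clear partial fitted curve of increased nuclear translocation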; also: potency is read from the fitted curve at half-maximal effect). Conditions: U2OS GR-GFP nuclear translocation, laser cytometry, 2 h.
In assay [21] the target is Cytochrome P450 3A4 (Homo sapiens) (UniProt P08684). As to the kind of experiment: qHTS Assay for Inhibitors and Substrates of Cytochrome P450 3A4 (AID 884). Also: potency is read from the fitted curve at half-maximal effect; nearly all actives have a fitted effect of over 50% in size. In short, it runs like this:
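20 nM human CYP3A4 with 25 uM Luciferin-PPXE (at KM) in 200 mM KPO4, preincubated 10 min with compound; NADPH regeneration started a 60 min RT reaction. Luciferin detected by luminescence, normalized to 57 uM ketoconazole as full inhibition.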

Assay [22] has as its target Cytochrome P450 2C9 (Homo sapiens) (UniProt P11712). As to the kind of experiment: qHTS Assay for Inhibitors and Substrates of Cytochrome P450 2C9 (AID 883). Also: potency is read from the fitted curve at half-maximal effect; nearly all actives have a fitted effect of over 60% in size. In short, it runs like this:
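Luminescent read-out of deoxyluciferin hydroxylation, normalized to 57uM sulphaphenazole (AC100). Reaction: 10nM enzyme, 100uM Luciferin-H (equal to KM), 25mM KPO4, 10 min compound preincubation, then 60 min with NADPH regeneration, both at 37C.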

Assay [23] deals with Cytochrome P450 2D6 (Homo sapiens) (UniProt P10635). As to the kind of experiment: qHTS Assay for Inhibitors and Substrates of Cytochrome P450 2D6 (AID 891). Also: potency is read from the fitted curve at half-maximal effect; nearly all actives have a fitted effect of over 60% in size. In short, it runs like this: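 Human CYP2D6 (5 nM) with 30 uM Luciferin-ME EGE (at Km) in 100 mM KPO4, compound preincubated 10 min, then NADPH regeneration system for 60 min at room temperature. Luciferin read by luminescence; normalized to 1.43 uM quinidine.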

Assay [24] deals with Cytochrome P450 2C19 (Homo sapiens) (UniProt P33261). As to the kind of experiment: qHTS Assay for Inhibitors and Substrates of Cytochrome P450 2C19 (AID 899). Also: potency is read from the fitted curve at half-maximal effect; nearly all actives have a fitted effect of over 60% in size. In short, it runs like this: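 Luminescence readout of luciferin formed from 10uM Luciferin-H EGE (KM level) by 5 nM CYP2C19 in 50mM KPO4. 60 min NADPH-driven reaction at 37C after 10 min compound preincubation; data scaled to 57uM ketoconazole inhibition.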

A number with no mark means an inactive call. Inconclusive results are not listed. The source made the active and inactive calls. Unless noted, calls follow the shape of the dose curve; as a rule, active = well fitted curve in the direction sought with a large enough effect; inconclusive = small, poorly fitted or top-dose-only effect, or another doubt; inactive = no such curve, though single readings can be large; an effect the other way counts as inactive or inconclusive.

Sequence of Ubiquitin carboxyl-terminal hydrolase 1 (Homo sapiens) (O94782 whole entry, looked up): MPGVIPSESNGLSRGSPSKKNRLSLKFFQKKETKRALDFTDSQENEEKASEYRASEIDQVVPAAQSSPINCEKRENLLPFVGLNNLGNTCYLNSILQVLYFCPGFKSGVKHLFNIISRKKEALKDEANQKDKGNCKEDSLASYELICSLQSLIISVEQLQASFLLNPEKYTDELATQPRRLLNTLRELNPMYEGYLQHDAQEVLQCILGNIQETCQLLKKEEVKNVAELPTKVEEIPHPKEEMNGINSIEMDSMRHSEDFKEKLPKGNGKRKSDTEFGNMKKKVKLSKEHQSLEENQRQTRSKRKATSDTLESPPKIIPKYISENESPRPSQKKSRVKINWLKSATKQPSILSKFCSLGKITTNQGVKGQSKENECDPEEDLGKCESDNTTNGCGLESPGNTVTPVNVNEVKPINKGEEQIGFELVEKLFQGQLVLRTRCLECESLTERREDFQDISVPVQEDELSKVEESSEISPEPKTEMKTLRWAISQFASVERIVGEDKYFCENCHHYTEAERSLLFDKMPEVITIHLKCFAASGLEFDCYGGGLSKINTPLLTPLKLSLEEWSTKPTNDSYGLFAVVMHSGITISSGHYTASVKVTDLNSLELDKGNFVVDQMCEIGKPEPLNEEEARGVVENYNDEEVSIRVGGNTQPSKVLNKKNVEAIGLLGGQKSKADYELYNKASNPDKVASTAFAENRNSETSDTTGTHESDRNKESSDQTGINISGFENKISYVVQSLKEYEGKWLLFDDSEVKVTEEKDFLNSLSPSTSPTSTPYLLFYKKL
Sequence of Cytochrome P450 3A4 (Homo sapiens) (P08684 whole entry, looked up): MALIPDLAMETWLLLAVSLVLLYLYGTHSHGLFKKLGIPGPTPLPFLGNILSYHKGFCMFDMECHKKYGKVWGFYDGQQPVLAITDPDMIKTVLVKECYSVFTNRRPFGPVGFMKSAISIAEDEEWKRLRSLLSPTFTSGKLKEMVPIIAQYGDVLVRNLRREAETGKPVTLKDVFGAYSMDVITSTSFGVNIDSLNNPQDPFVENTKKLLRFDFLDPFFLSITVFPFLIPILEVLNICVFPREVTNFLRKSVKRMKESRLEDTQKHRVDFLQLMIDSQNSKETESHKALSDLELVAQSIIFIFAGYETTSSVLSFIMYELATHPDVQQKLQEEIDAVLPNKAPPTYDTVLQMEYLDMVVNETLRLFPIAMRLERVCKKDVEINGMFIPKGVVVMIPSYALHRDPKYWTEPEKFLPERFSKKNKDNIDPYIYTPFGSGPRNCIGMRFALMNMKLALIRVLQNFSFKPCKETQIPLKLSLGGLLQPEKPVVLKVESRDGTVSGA
Sequence of DNA dC->dU-editing enzyme APOBEC-3G (Homo sapiens) (Q9HC16 whole entry, looked up): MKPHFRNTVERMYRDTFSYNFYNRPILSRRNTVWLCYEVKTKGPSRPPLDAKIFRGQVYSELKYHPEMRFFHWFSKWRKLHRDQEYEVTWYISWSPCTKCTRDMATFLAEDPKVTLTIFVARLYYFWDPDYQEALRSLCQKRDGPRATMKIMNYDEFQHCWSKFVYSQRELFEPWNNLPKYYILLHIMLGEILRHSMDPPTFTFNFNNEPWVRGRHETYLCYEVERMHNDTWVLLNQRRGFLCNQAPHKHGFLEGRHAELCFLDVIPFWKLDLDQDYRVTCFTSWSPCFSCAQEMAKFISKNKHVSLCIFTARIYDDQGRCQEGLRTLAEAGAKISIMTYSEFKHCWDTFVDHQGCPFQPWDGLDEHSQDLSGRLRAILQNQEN
Sequence of Cytochrome P450 1A2 (Homo sapiens) (P05177 whole entry, looked up): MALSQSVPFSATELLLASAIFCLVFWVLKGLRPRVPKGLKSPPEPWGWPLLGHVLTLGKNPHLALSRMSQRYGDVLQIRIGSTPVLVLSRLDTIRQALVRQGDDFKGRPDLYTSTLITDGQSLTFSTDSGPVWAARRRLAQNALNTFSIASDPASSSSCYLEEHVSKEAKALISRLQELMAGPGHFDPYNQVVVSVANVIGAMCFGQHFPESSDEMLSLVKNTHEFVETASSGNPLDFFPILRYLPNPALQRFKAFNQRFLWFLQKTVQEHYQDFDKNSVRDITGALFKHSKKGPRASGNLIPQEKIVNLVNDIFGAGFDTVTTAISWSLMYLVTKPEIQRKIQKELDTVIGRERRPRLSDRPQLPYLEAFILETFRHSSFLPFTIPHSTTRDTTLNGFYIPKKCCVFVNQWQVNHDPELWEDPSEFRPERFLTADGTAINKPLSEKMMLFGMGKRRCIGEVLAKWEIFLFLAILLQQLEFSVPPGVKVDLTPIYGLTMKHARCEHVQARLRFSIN
Sequence of 3',5'-cyclic-AMP phosphodiesterase 4B (Homo sapiens) (Q07343 whole entry, looked up): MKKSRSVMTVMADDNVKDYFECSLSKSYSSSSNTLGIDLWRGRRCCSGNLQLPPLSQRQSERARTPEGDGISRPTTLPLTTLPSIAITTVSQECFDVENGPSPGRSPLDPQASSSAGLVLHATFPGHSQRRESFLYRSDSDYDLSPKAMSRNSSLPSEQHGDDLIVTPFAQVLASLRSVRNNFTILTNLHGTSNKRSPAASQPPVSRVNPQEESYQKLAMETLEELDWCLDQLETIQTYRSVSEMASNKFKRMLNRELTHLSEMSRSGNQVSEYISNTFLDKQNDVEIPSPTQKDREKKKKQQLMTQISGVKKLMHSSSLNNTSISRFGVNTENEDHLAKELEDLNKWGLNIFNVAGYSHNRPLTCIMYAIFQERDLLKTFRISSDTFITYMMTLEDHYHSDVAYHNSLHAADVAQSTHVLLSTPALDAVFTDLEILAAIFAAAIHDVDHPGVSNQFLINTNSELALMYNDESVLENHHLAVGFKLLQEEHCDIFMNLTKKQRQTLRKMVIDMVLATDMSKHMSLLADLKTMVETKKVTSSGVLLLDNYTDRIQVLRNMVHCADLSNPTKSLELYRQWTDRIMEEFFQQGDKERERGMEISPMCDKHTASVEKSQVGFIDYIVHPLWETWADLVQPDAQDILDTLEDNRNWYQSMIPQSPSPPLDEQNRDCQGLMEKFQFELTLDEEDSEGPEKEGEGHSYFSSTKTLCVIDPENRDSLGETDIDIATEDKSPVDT
Sequence of Glucocorticoid receptor (Homo sapiens) (P04150 whole entry, looked up, the tested form may be a part): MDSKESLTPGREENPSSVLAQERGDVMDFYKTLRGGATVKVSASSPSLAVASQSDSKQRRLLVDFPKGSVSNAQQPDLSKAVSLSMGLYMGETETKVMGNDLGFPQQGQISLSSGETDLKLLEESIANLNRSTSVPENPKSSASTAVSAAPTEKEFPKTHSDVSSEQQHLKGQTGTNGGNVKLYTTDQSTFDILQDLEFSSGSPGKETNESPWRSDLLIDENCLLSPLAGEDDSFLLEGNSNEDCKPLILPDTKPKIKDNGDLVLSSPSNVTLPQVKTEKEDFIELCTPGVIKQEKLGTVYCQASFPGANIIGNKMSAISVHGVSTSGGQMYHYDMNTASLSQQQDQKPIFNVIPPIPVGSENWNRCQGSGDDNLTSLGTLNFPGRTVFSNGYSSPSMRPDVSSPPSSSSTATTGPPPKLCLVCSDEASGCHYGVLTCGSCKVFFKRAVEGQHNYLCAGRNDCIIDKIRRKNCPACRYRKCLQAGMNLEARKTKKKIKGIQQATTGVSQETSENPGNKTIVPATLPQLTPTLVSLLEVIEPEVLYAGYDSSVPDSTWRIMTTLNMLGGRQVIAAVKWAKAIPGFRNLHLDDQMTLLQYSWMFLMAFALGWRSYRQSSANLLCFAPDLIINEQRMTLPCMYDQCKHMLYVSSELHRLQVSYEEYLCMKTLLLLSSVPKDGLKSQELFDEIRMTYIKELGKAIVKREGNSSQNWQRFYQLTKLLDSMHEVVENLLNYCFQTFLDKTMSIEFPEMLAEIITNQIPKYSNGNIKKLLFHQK
Sequence of Pyruvate kinase PKM (Homo sapiens) (P14618 whole entry, looked up): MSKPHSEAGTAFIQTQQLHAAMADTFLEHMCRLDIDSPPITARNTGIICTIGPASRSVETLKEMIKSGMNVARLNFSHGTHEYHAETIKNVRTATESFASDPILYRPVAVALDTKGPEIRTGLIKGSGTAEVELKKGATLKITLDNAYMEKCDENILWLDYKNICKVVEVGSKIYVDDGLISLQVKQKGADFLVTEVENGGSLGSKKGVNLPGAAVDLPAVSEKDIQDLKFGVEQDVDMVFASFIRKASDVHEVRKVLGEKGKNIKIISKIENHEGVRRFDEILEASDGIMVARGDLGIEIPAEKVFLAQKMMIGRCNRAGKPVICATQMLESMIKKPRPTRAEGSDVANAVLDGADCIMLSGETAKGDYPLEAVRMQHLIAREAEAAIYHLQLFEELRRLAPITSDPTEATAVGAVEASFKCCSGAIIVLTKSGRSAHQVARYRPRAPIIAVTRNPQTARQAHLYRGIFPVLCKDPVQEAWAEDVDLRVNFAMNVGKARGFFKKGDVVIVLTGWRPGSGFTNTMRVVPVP
Sequence of Muscarinic acetylcholine receptor M1 (Rattus norvegicus) (P08482 whole entry, looked up): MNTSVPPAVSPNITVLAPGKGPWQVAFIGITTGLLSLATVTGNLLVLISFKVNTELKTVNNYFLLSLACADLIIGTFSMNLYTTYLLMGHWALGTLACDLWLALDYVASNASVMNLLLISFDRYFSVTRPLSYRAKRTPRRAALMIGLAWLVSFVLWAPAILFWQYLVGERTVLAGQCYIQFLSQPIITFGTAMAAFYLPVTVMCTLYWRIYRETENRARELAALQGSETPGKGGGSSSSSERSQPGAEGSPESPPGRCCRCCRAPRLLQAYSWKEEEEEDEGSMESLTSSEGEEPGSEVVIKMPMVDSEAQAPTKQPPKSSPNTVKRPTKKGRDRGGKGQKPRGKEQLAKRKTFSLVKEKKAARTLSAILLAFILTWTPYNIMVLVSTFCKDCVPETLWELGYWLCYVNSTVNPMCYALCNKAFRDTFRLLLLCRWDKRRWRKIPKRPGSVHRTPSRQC

As to `Fc1cccc(/C=N\N=C/c2cccc(F)c2)c1`, the Potency in [1] is 0.2 µM (active); in [2] it was over 46 µM; in assay [8], 3.16 µM (active); in assay [12], 2.51 µM (active). Further, the Potency result in assay [3], in [4], in [6], in assay [7], in assay [9] and in assay [10] was “inactive” each time. Moreover, the Potency entry in assay [13], in [16], in [17], in assay [18] and in [19] was “inactive” each time. Also, the outcome in [5], in assay [11], in [14] and in assay [15] was inactive.
In the case of `O=C(c1ccc2c(c1)OCO2)N1CCCCC1`, the Potency in assay [20] and in [2] was over 46 µM each time. Further, the Potency result in assay [3], in assay [4], in assay [16], in [17], in assay [18] and in assay [19] was “inactive” in each case.
Take `O=C(O)CC/C=C\C[C@@H]1CO[C@H](c2ccccc2Cl)O[C@@H]1c1ccccc1O`: the Potency in assay [20] and in [2] was over 46 µM throughout. In addition, the Potency entry in [3], in assay [6], in [16], in assay [17], in [18] and in assay [19] was “inactive” each time.
On to `COc1cccc(CNc2ccc3nc(-c4ccc(N)cc4)c(OC)n3n2)c1`, for which the Potency was 39.8 µM (active) in [1], over 46 µM in assay [20] and 5.01 µM (active) in [21]. Moreover, the Potency entry in assay [3], in [6], in [16], in [18] and in assay [19] was “inactive” each time.
For `CC(=O)[C@H](CC(C)C)NC(=O)[C@@H](CC(C)C)NC(=O)[C@H](CC(C)C)NC(=O)OCc1ccccc1`, the Potency was over 46 µM in assay [20], over 46 µM in assay [2] and 335 nM (active) in assay [17]. The Potency result in assay [3], in assay [4], in assay [18] and in [19] was “inactive” throughout.
Take `C#CCCCCCCCCCCCCCCCC(=O)O`: the Potency in assay [1] was 6.31 µM (active); in assay [20], over 46 µM. Also, the Potency entry in assay [4], in [17], in assay [18] and in assay [19] was “inactive” each time.
Regarding `CCOC(=O)C1=C(C)NC(c2ccccc2)=C(C(=O)OCc2ccc([N+](=O)[O-])cc2)[C@@H]1C#Cc1ccccc1`, the Potency in assay [20] and in [2] was over 46 µM throughout. Moreover, the Potency entry in assay [3], in assay [4], in [17], in [18] and in assay [19] was “inactive” throughout.
Take `COc1ccc(-c2ccc(=N)n(CCCC(=O)O)n2)cc1`: the Potency is over 46 µM in [20]; over 46 µM in assay [2]; 3.16 µM (active) in assay [22]; 3.98 µM (active) in assay [23]; 158 nM (active) in assay [24]. Further, the Potency result in assay [3], in assay [16], in assay [17], in [18] and in assay [19] was “inactive” each time.
As to `CCCCCCCC(=O)O[C@H](CC(=O)O)C[N+](C)(C)C`, the Potency in assay [20] and in assay [2] was over 46 µM each time. The Potency entry in assay [3], in [16], in assay [17], in assay [18] and in assay [19] was “inactive” in each case.
